Where two headings read alike, the source gives them in different places.
What was measured:
[1] = test system: AAK1; settings: n = 1
[2] = test system: ABL1-nonphosphorylated; settings: concentration: 1 μM,replicates: in singlicate; n = 1
[3] = test system: ABL1-phosphorylated; settings: concentration: 1 μM,replicates: in singlicate; n = 1
[4] = test system: ABL2; settings: concentration: 1 μM,replicates: in singlicate; n = 1
[5] = test system: ACVR1B; settings: concentration: 1 μM,replicates: in singlicate; n = 1
[6] = test system: ACVR1; settings: concentration: 1 μM,replicates: in singlicate; n = 1
[7] = test system: ACVR2A; settings: concentration: 1 μM,replicates: in singlicate; n = 1
[8] = test system: ACVR2B; settings: concentration: 1 μM,replicates: in singlicate; n = 1
[9] = test system: ACVRL1; settings: concentration: 1 μM,replicates: in singlicate; n = 1
[10] = test system: T1, ADCK3; settings: concentration: 1 μM,replicates: in singlicate; n = 1
T1 construct: gene CABC1

[11] = test system: ADCK4; settings: concentration: 1 μM,replicates: in singlicate; n = 1
[12] = test system: AKT1; settings: concentration: 1 μM,replicates: in singlicate; n = 1
[13] = test system: AKT2; settings: concentration: 1 μM,replicates: in singlicate; n = 1
[14] = test system: AKT3; settings: concentration: 1 μM,replicates: in singlicate; n = 1
[15] = test system: ALK; settings: concentration: 1 μM,replicates: in singlicate; n = 1
[16] = test system: T2, AMPK-alpha1; settings: concentration: 1 μM,replicates: in singlicate; n = 1
T2 construct: gene PRKAA1

[17] = test system: T3, AMPK-alpha2; settings: concentration: 1 μM,replicates: in singlicate; n = 1
T3 construct: gene PRKAA2

[18] = test system: ANKK1; settings: concentration: 1 μM,replicates: in singlicate; n = 1
[19] = test system: T4, ARK5; settings: concentration: 1 μM,replicates: in singlicate; n = 1
T4 construct: gene NUAK1

[20] = test system: T5, ASK1; settings: concentration: 1 μM,replicates: in singlicate; n = 1
T5 construct: gene MAP3K5

[21] = concentration: 1 μM,replicates: in singlicate
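Further: KINOMEscan kinase panel screen.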

Compound: Cl.Cl.NC[C@H](CC1CCCCC1)NC(=O)c1ccc(-c2ccnc3[nH]ccc23)s1 [GSK1581428]
- %Inh ([1]; 1 µM): 75%
- %Inh [2]: 0%
- %Inh [3]: 0%
- %Inh [4]: 8%
- %Inh [5]: 0%
- %Inh [6]: 5%
- %Inh [7]: 61%
- %Inh [8]: 0%
- %Inh [9]: 0%
- %Inh [10]: 13%
- %Inh [11]: 2%
- %Inh [12]: 94.1%
- %Inh [13]: 93.4%
- %Inh [14]: 98.1%
- %Inh [15]: 37%
- %Inh [16]: 77%
- %Inh [17]: 72%
- %Inh [18]: 0%
- %Inh [19]: 89%
- %Inh [20]: 0%

Compound: Cc1n[nH]c2cc(Nc3ccnc(Nc4cccc(CN5CCOCC5)c4)n3)ccc12 [GW682569]
- %Inh [1, 21]: 71%
- %Inh [2]: 22%
- %Inh [3]: 26%
- %Inh [4]: 23%
- %Inh [5]: 36%
- %Inh [6]: 85%
- %Inh [7]: 0%
- %Inh [8]: 39%
- %Inh [9]: 17%
- %Inh [10]: 19%
- %Inh [11]: 97.1%
- %Inh [12]: 0%
- %Inh [13]: 0%
- %Inh [14]: 0%
- %Inh [15]: 16%
- %Inh [16]: 0%
- %Inh [17]: 0%
- %Inh [18]: 17%
- %Inh [19]: 0%
- %Inh [20]: 0%

Compound: Cc1cccc(-c2nc(Nc3ccncc3)c3sccc3n2)n1 [GW869641]
- %Inh [1, 21]: 25%
- %Inh [2]: 0%
- %Inh [3]: 16%
- %Inh [4]: 0%
- %Inh [5]: 96.5%
- %Inh [6]: 0%
- %Inh [7]: 42%
- %Inh [8]: 41%
- %Inh [9]: 14%
- %Inh [10]: 0%
- %Inh [11]: 8%
- %Inh [12]: 5%
- %Inh [13]: 0%
- %Inh [14]: 3%
- %Inh [15]: 33%
- %Inh [16]: 20%
- %Inh [17]: 27%
- %Inh [18]: 12%
- %Inh [19]: 0%
- %Inh [20]: 25%

Compound: COC(=O)Nc1nc2cc(Oc3ccc(NC(=O)Nc4cc(C(F)(F)F)ccc4Cl)cc3)ccc2[nH]1.Cl [GW697465]
- %Inh [1, 21]: 0%
- %Inh [2]: 97%
- %Inh [3]: 32%
- %Inh [4]: 89%
- %Inh [5]: 0%
- %Inh [6]: 0%
- %Inh [7]: 0%
- %Inh [8]: 0%
- %Inh [9]: 0%
- %Inh [10]: 82%
- %Inh [11]: 48%
- %Inh [12]: 0%
- %Inh [13]: 0%
- %Inh [14]: 0%
- %Inh [15]: 30%
- %Inh [16]: 0%
- %Inh [17]: 0%
- %Inh [18]: 0%
- %Inh [19]: 0%
- %Inh [20]: 11%

Compound: OCCn1cc(-c2cnc3nnn(Cc4ccc5ncccc5c4)c3n2)cn1
- %Inh [1, 21]: 0%
- %Inh [2]: 32%
- %Inh [3]: 0%
- %Inh [4]: 0%
- %Inh [5]: 51%
- %Inh [6]: 0%
- %Inh [7]: 0%
- %Inh [8]: 0%
- %Inh [9]: 0%
- %Inh [10]: 0%
- %Inh [11]: 0%
- %Inh [12]: 0%
- %Inh [13]: 0%
- %Inh [14]: 45%
- %Inh [15]: 0%
- %Inh [16]: 3%
- %Inh [17]: 0%
- %Inh [18]: 0%
- %Inh [19]: 0%
- %Inh [20]: 19%

Compound: NC(=O)c1ccc(-c2cc3ncnc(SCC(=O)O)c3s2)cc1
- %Inh [1, 21]: 4%
- %Inh [2]: 57%
- %Inh [3]: 20%
- %Inh [4]: 0%
- %Inh [5]: 0%
- %Inh [6]: 0%
- %Inh [7]: 8%
- %Inh [8]: 17%
- %Inh [9]: 0%
- %Inh [10]: 25%
- %Inh [11]: 3%
- %Inh [12]: 0%
- %Inh [13]: 0%
- %Inh [14]: 0%
- %Inh [15]: 0%
- %Inh [16]: 0%
- %Inh [17]: 0%
- %Inh [18]: 0%
- %Inh [19]: 0%
- %Inh [20]: 0%

Compound: O=C(Nc1ccccc1)c1cccc(Oc2ccc3nccn3n2)c1
- %Inh [1, 21]: 1%
- %Inh [2]: 12%
- %Inh [3]: 0%
- %Inh [4]: 3%
- %Inh [5]: 5%
- %Inh [6]: 6%
- %Inh [7]: 0%
- %Inh [8]: 5%
- %Inh [9]: 2%
- %Inh [10]: 19%
- %Inh [11]: 0%
- %Inh [12]: 11%
- %Inh [13]: 0%
- %Inh [14]: 0%
- %Inh [15]: 0%
- %Inh [16]: 5%
- %Inh [17]: 7%
- %Inh [18]: 2%
- %Inh [19]: 0%
- %Inh [20]: 0%

Compound: COC(=O)c1cccc(NC(=O)NC2CCN(c3ccnc(Nc4cc(OC)c(OC)c(OC)c4)n3)C2)c1 (centres unmarked) [GSK1379767]
- %Inh [1, 21]: 68%
- %Inh [2]: 0%
- %Inh [3]: 0%
- %Inh [4]: 1%
- %Inh [5]: 0%
- %Inh [6]: 33%
- %Inh [7]: 35%
- %Inh [8]: 6%
- %Inh [9]: 0%
- %Inh [10]: 21%
- %Inh [11]: 60%
- %Inh [12]: 0%
- %Inh [13]: 0%
- %Inh [14]: 0%
- %Inh [15]: 50%
- %Inh [16]: 16%
- %Inh [17]: 9%
- %Inh [18]: 20%
- %Inh [19]: 10%
- %Inh [20]: 0%

Compound: COc1cc2nccc(Nc3ccc(Oc4ccccc4)cc3)c2cc1OC.Cl [GI261656]
- %Inh [1, 21]: 6%
- %Inh [2]: 89%
- %Inh [3]: 14%
- %Inh [4]: 16%
- %Inh [5]: 0%
- %Inh [6]: 0%
- %Inh [7]: 0%
- %Inh [8]: 0%
- %Inh [9]: 0%
- %Inh [10]: 5%
- %Inh [11]: 40%
- %Inh [12]: 0%
- %Inh [13]: 0%
- %Inh [14]: 0%
- %Inh [15]: 4%
- %Inh [16]: 0%
- %Inh [17]: 0%
- %Inh [18]: 0%
- %Inh [19]: 7%
- %Inh [20]: 0%

Compound: Cl.Nc1n[nH]c2cc(-c3ccccn3)ccc12 [GSK2189892]
- %Inh [1, 21]: 17%
- %Inh [2]: 0%
- %Inh [3]: 0%
- %Inh [4]: 0%
- %Inh [5]: 0%
- %Inh [6]: 10%
- %Inh [7]: 0%
- %Inh [8]: 6%
- %Inh [9]: 0%
- %Inh [10]: 11%
- %Inh [11]: 17%
- %Inh [12]: 0%
- %Inh [13]: 0%
- %Inh [14]: 0%
- %Inh [15]: 16%
- %Inh [16]: 0%
- %Inh [17]: 1%
- %Inh [18]: 0%
- %Inh [19]: 0%
- %Inh [20]: 0%

Reference: publication PMC5540273 (PLoS ONE, 2017)
